Experimental findings from PubChem BioAssay (Tox21) are described below.

A number with no mark means an inactive call. Results filed as inconclusive are left out. Active and inactive are the calls of the source. Unless noted, the call rests on the fitted dose curve; in most records, active means well fitted curve in the direction sought with a large enough effect in the repeat runs; inconclusive means weak or mixed curves; inactive means no such curve, though single readings can be large; an effect the other way counts as inactive or inconclusive.

Assay [1] can be described thus: qHTS assay to identify small molecule agonists of the hypoxia (HIF-1) signaling pathway - cell viability counter screen (AID 1224844; calls by dose curve; further: nearly all actives have a fitted effect of over 50% in size). In a few lines:
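In this counter screen, HRE-bla ME-180 cell viability after 17 hrs of compound exposure at 37C was read by CellTiter-Glo luminescence, multiplexed with the beta-lactamase reporter measurement.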
For orientation: qHTS replaces the single test concentration by a dilution series.

Assay [2] is described as follows: qHTS assay to identify small molecule agonists of H2AX (AID 1224845; active means well fitted activation curve with a large enough effect in the signal ratio in the repeat runs, not every such curve was filed as active; the % refers to the signal ratio). In a few lines: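 Wild-type CHO-K1 cells plated overnight, then exposed 3 hr at 37C to compounds at 15 concentrations (0.76% DMSO). Lysed, then HTRF anti-pH2AX(S139)-cryptate/anti-H2AX-d2 detection after 24 hr at room temperature; emissions 665 and 620 nm.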
A short description of assay [3]: qHTS assay to identify small molecule agonists of the hypoxia (HIF-1) signaling pathway (AID 1224846; active means well fitted activation curve with a large enough effect in the signal ratio in the repeat runs, not every such curve was filed as active; the % refers to the signal ratio). In a few lines:
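ME-180 HRE-bla reporter cells; compounds in DMSO, 17 h at 37C; read-out beta-lactamase via CCF4-AM FRET.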

The nature of assay [4]: qHTS assay to identify small molecule agonists of H2AX - cell viability counter screen (AID 1224847; calls by dose curve; further: top concentration of the series differs between compounds; nearly all actives have a fitted effect of over 30% in size). In a few lines: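 Read-out: CellTiter-Glo luminescence, 30 min RT. Cells: wild-type CHO-K1, 1000/well, 10% FBS, plated overnight at 37C. Treatment: 15 concentrations, 3 hr, 37C, 0.76% DMSO.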
Assay [5] is described as follows: qHTS assay to identify small molecule antagonists of the estrogen related receptor (ERR) signaling pathway from Tox21 library (AID 1224848). Further: nearly all actives have a fitted effect of over 50% in size. In a few lines:
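Tox21 10K compounds in DMSO tested for ERR pathway antagonism in NTP's ERR cell line; 18 h, 37 C exposure; ONE-Glo luminescence.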

Assay [6] can be described thus: qHTS assay to identify small molecule agonists of the estrogen related receptor (ERR) signaling pathway from Tox21 library (AID 1224849; calls by dose curve; further: nearly all actives have a fitted effect of over 15% in size). The note with it: ERR reporter cell line, ONE-Glo luciferase, 18 h; at 92.4 µM (top of the series) unless noted. In a few lines: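 Luciferase activity in ERR pathway reporter cells served as the agonist readout; exposure lasted 18 h at 37 C, with ONE-Glo detection after 30 min at room temperature.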

The nature of assay [7]: qHTS RealTime-Glo MT Cell Viability Assay in HepG2 cells - 24 hour (AID 1224867). Further: nearly all actives have a fitted effect of over 50% in size. In a few lines: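 HepG2 cells were seeded at 600 cells/well together with NanoLuc luciferase and a cell-permeant prosubstrate, preincubated 5 h at 37 C/5% CO2, then pin-dosed with compounds in DMSO. Nonlytic luminescence from viable cells was read at each time point.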
Assay [8] in a line: qHTS RealTime-Glo MT Cell Viability Assay in HEK293 cells - 32 hour (AID 1224868). Further: nearly all actives have a fitted effect of over 50% in size. Further: potency means the concentration at half of the fitted maximal effect. On activity change, negative = cytotoxic: top concentration of the series differs between compounds. In a few lines:
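HEK293 cells were seeded at 600 cells/well together with NanoLuc luciferase and cell-permeant prosubstrate, preincubated 5 h at 37 C/5% CO2, then given compound in DMSO by pintool. Luminescence from viable-cell prosubstrate reduction was read repeatedly over 40 h.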

Assay [9] in a line: A CellTox Green Cytotoxicity Assay to monitor cytotoxicity in HEK293 cells - 0 hour (AID 1224869). Further: nearly all actives have a fitted effect of over 50% in size. In a few lines:
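Real-time, in one plate: 600 HEK293 cells/well with dead-cell DNA dye, pinned compound after 5 h, 37 C incubation over 40 h; viable cells give no appreciable fluorescence.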

The nature of assay [10]: qHTS RealTime-Glo MT Cell Viability Assay in HepG2 cells - 40 hour (AID 1224870). Further: nearly all actives have a fitted effect of over 50% in size. In a few lines: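 HepG2 cells mixed with RealTime-Glo MT reagents (NanoLuc plus cell-permeant prosubstrate) were seeded at 600 cells/well, incubated 5 h at 37 C/5% CO2, then pinned with compounds in DMSO; nonlytic luminescence tracked viability during 40 h treatment.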
On the % scale 0 is the no-effect control and ±100 the full control effect.

On to `S=C=S`, for which the Potency entry in [1], in assay [4], in assay [5], in assay [7], in [8] and in [10] was “inactive” throughout. Further, the call in assay [2], in assay [3] and in assay [9] was inactive. The activity change, positive = activation in [6] was 2.11%.

In the case of `Cc1ccc(Cl)c(O)c1`, the Potency entry in assay [1], in assay [4], in assay [5], in assay [7], in assay [8] and in [10] was “inactive” in each case. For the same compound, the outcome in [2], in assay [3] and in assay [9] was inactive. Further, the activity change, positive = activation in [6] was 6.81% [at 42.5 µM].

Take `COc1cc(CC(C)N)cc(OC)c1OC` (configuration not stated): the Potency result in assay [1], in assay [4], in [5], in [7], in assay [8] and in assay [10] was “inactive” each time. The result in [2], in assay [3] and in assay [9] was inactive. In addition, the activity change, positive = activation in assay [6] is 12.1%.

For the compound `CCCCS(=O)(=O)Cl`, the Potency entry in assay [1], in [4], in assay [5], in assay [7] and in assay [8] was “inactive” each time. Also, the outcome in [2] and in [3] was inactive. Also, in assay [6], the activity change, positive = activation is -4.82%.

Consider `CCCC[N+](=O)[O-]`, for which the Potency result in assay [1], in [4], in [5], in assay [7], in [8] and in [10] was “inactive” each time. In addition, the result in [2], in [3] and in [9] was inactive. Also, in [6], the activity change, positive = activation is -0.684%.

Regarding `ClCC1CO1` (configuration not stated), the Potency entry in assay [1], in assay [4], in assay [5], in assay [7], in assay [8] and in [10] was “inactive” each time. Further, the compound was called inactive in assay [2], in assay [3] and in assay [9]. Also, the activity change, positive = activation in assay [6] is -2.49%.

`O=c1[nH]c2ccccc2o1`: the Potency entry in assay [1], in [4], in assay [5], in assay [7] and in assay [8] was “inactive” throughout. The outcome in assay [2] and in assay [3] was inactive. Also, the activity change, positive = activation in assay [6] was -3.64%.

`CC1=C2[C@H]3OC(=O)[C@@H](C)[C@@H]3CC[C@@]2(C)C=CC1=O`: the Potency entry in assay [1], in [4], in assay [5], in [7], in assay [8] and in assay [10] was “inactive” in each case. The result in assay [2] and in assay [3] was inactive. In addition, the activity change, positive = activation in [6] is 5.47% [at 42.5 µM].

Consider `CCC(C)C(C)(COC(N)=O)COC(N)=O` (configuration not stated), for which the Potency entry in assay [1], in [4], in assay [5], in assay [7], in assay [8] and in assay [10] was “inactive” in each case. Moreover, the call in assay [2], in assay [3] and in assay [9] was inactive. Further, the activity change, positive = activation in assay [6] is 1.95% [at 42.5 µM].

Consider `O=[N+]([O-])CCO`, for which the Potency result in assay [1], in assay [4], in assay [5], in [7], in assay [8] and in [10] was “inactive” each time. The result in assay [2] and in [3] was inactive. Moreover, in assay [6], the activity change, positive = activation was 1.1%.

With `O=C(CCl)NCO`, the Potency result in [1], in [4], in assay [5], in assay [7], in [8] and in [10] was “inactive” throughout. Moreover, the call in assay [2], in assay [3] and in assay [9] was inactive. In addition, the activity change, positive = activation in assay [6] was 7.02%.

Turning to `COc1ccccc1OC`, the Potency entry in assay [1], in assay [4], in assay [5], in assay [7], in assay [8] and in assay [10] was “inactive” each time. Moreover, the compound was called inactive in assay [2], in [3] and in assay [9]. Also, the activity change, positive = activation in assay [6] is 2.11%.

Consider `CC(Cc1ccccc1)NCCn1cnc2c1c(=O)n(C)c(=O)n2C` (configuration not stated), for which the Potency entry in [1], in assay [4], in assay [5], in [7] and in assay [10] was “inactive” throughout. Also, the compound was called inactive in [2] and in [3]. Also, the activity change, positive = activation in assay [6] is -15.8%. Besides, the Potency in [8] was 21.6 µM (active).

As for `O=S1(=O)OCCO1`, the Potency entry in [1], in assay [4], in assay [5], in assay [7], in assay [8] and in assay [10] was “inactive” in each case. The call in assay [2], in assay [3] and in assay [9] was inactive. In addition, the activity change, positive = activation in assay [6] was 5.54%.

On to `CCC1(CC)C(=O)C=CNC1=O`, for which the Potency entry in assay [1], in [4], in assay [5], in assay [7], in assay [8] and in assay [10] was “inactive” in each case. Also, the outcome in [2], in assay [3] and in assay [9] was inactive. For the same compound, the activity change, positive = activation in assay [6] was 4.55% [at 42.5 µM].

Consider `COP(=O)(OC)O/C(C)=C/C(=O)N(C)C`, for which the Potency entry in assay [1], in assay [4], in assay [5], in [7], in [8] and in assay [10] was “inactive” each time. Also, the compound was classed as inactive in assay [2] and in assay [3]. In addition, the activity change, positive = activation in assay [6] is -0.44%.

Regarding `Cc1ccc2c(c1)C1CN(C)CCC1N2` (configuration not stated), the activity change, negative = cytotoxicity in [1] is -1.4% [at 15.8 µM]; in assay [4], -2.09% [at 31.6 µM]; in [7], -2.75% [at 15.8 µM]. In addition, the activation (H2AX phosphorylation) in [2] is -0.451% [at 31.6 µM]. In [3], the activation is 0.38% [at 15.8 µM]. The activity, negative = inhibition in [5] was 10.8% [at 19 µM]. Further, the activity change, positive = activation in [6] is 6.1% [at 19 µM]. The activity change, negative = cytotoxic in assay [8] is 0.479% [at 15.8 µM]; in [10], 2.24% [at 15.8 µM]. Moreover, the cytotoxicity in [9] is -0.0492% [at 15.8 µM].

Regarding `O=[N+]([O-])c1cccc(CCl)c1`, the Potency entry in [1], in assay [4], in assay [5], in [7], in [8] and in [10] was “inactive” throughout. Further, the call in assay [2], in assay [3] and in assay [9] was inactive. For the same compound, the activity change, positive = activation in assay [6] is -0.166%.

As to `Nc1c(Cl)c(F)nc(OCC(=O)O)c1Cl`, the Potency entry in [1], in [4], in assay [5], in assay [7] and in assay [8] was “inactive” each time. The result in [2], in assay [3] and in [9] was inactive. The activity change, positive = activation in assay [6] is 0.0677%.

`C(COCC1CO1)OCC1CO1` (configuration not stated): the Potency entry in assay [1], in [4], in [5] and in assay [7] was “inactive” throughout. Further, the compound was called inactive in assay [2], in [3] and in assay [9]. Further, in assay [6], the activity change, positive = activation was 0.301%.

With `C#CC(C)(C)O`, the Potency result in [1], in assay [4], in [5], in assay [7], in [8] and in [10] was “inactive” each time. The compound was classed as inactive in [2] and in [3]. Besides, the activity change, positive = activation in [6] is -2.81%.

In the case of `CC(C)(N)Cc1ccccc1Cl`, the Potency entry in assay [1], in assay [4], in [5], in assay [7], in assay [8] and in [10] was “inactive” throughout. Also, the compound was classed as inactive in [2], in assay [3] and in assay [9]. The activity change, positive = activation in assay [6] was -8.42% [at 42.5 µM].

For the compound `O=C(O)CBr`, the Potency entry in [1], in [4], in assay [5], in [7] and in assay [8] was “inactive” in each case. The compound was called inactive in assay [2], in [3] and in assay [9]. The activity change, positive = activation in [6] was -0.0549%.

In the case of `CCSC(=O)Cl`, the Potency result in [1], in assay [4], in [5], in [7], in [8] and in [10] was “inactive” in each case. For the same compound, the call in assay [2], in assay [3] and in assay [9] was inactive. In addition, the activity change, positive = activation in assay [6] is 13.4%.
